High-throughput results deposited in PubChem BioAssay by several laboratories.
This is a sample that favours compounds with a hit; in the whole collection about 21% have one here.
CYP2C9 act = activators of human CYP2C9. P11712. recombinant CYP2C9, luciferin-H conversion, luminescence; stronger effect = higher value; factor 1 = untreated enzyme, 0 = blocked. activation factor at 5 µM. 96,000 tested, 1.4% active;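 active = activation factor of 2 or more for CYP2C9 at a 5 µM dose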;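 note: 0 = sulfaphenazole-blocked wells and 1 = vehicle-only wells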
Target sequence (P11712 whole entry, looked up): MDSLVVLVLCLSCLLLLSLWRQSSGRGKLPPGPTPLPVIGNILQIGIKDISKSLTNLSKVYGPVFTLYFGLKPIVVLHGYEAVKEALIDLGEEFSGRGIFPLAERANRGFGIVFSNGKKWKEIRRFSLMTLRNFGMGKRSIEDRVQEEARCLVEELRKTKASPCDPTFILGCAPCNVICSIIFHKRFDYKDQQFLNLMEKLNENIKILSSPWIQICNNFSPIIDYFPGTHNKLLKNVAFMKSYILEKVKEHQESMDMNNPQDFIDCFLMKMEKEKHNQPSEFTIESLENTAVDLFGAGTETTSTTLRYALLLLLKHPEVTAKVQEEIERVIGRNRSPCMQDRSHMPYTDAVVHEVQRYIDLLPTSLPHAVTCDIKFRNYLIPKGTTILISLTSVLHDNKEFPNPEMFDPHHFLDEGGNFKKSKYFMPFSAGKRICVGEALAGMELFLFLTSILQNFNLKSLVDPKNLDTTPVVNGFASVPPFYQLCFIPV
CYP2C19 act = cytochrome P450 2C19 (human) activation. recombinant CYP2C19, luciferin-H EGE luminescence; stronger effect = higher value; 0 = fully inhibited enzyme, 1 = untreated enzyme. activation factor at 5 µM. 96,000 tested, under 10 active. P33261;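 active = activation factor of at least 2 at 5 µM in the primary screen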;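 note: 0 = wells with 2.5 mM tranylcypromine and 1 = vehicle-only wells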
CYP2C19 inhib = blocks human cytochrome P450 2C19 | CYP2C19 Supersomes, luciferin-H EGE luminescence, 30 min | AID 778 | P33261 | 96,000 tested, 21% active | inhibition, % at 5 µM;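 active = CYP2C19 inhibition above a set limit at 5 µM in the primary screen, cut at about 50% in these data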;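 note: plate controls were negative control wells for no effect and 2.5 mM tranylcypromine positive control for full effect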
CYP2C9 inh = human CYP2C9 inhibition. P11712. CYP2C9 Supersomes, luciferin-H conversion, luminescence. inhibition, % at 5 µM. 96,000 tested, 20% active. AID 777;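 active = blocking of liver enzyme CYP2C9 beyond about 50% at 5 µM, limit read from the data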
MRP1 act = activates MRP-1; 140,000 tested, 0.61% active; H69AR cells + doxorubicin, viability rescue, CellTiter-Glo; viability increase, % at 10 µM;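 active = viability gain under doxorubicin at or above a set limit, the compound median plus 3 SD, cut at about 4.7% in these data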;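 note: MRP-1 overexpressing cells given doxorubicin 25 µM after compound pretreatment; 18-22 h compound pretreatment then 72 h with doxorubicin before readout; 0% = doxorubicin-only wells and 100% = vehicle-treated cells without doxorubicin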
MRP reversal = reverses drug resistance mediated by MRP | H69AR cells + 2 uM doxorubicin, CellTiter-Glo, 72 h | differential viability (reversal), % at 10 µM | 85,000 tested, 0.04% active | AID 602;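 active = viability drop by adding the cancer drug above about 55%, with treated viability meeting a 40% cutoff, limit read from the data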;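 note: viability without doxorubicin minus viability with 2 µM doxorubicin for each compound; larger differential means the compound sensitizes cells more to doxorubicin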
* hit, by the source's call; x = no result shown.

SMILES | CYP2C9 act | CYP2C19 act | CYP2C19 inhib | CYP2C9 inh | MRP1 act | MRP reversal
O=C(OCCCN=C1NS(=O)(=O)c2ccccc21)c1ccc(F)cc1 | 0.6 | 0.9 | 7 | 37 | -3 | 6
CC(C)(Oc1ccc(Cl)cc1)C(=O)OCC(=O)N1CCCC1 | 0.9 | 0.7 | 28 | 10 | 0 | -5
OC(COCc1cccs1)CN1CCN(c2cccc(Cl)c2)CC1 (stereo unspecified) | x | x | x | x | -1 | x
CC(C)OCCCNS(=O)(=O)c1ccc2ccccc2c1 | 3.4* | 0.6 | 39 | -237 | 0 | 2
CCc1nnc(NC(=O)CSc2nnc(-c3c[nH]c4ccccc34)n2CC)s1 | 0.4 | 0.8 | 24 | 57* | -3 | 0
CCOC(=O)c1cnc2c(C)cccc2c1NCCc1ccc(OC)c(OC)c1 | 0.1 | 0 | 97* | 90* | -5 | x
Cc1nc(CS(=O)(=O)c2ccc(Cl)cc2)cc(N2CCOCC2)n1 | 0.5 | 0.2 | 80* | 53* | -1 | x
COc1ccc(NC(=O)N2CCCC(c3nc(-c4ccc(C(C)C)cc4)no3)C2)cc1 (stereo unspecified) | 0.3 | 0.6 | 36 | 67* | 0 | 2
CCOC(=O)c1c(C)[nH]c(C(=O)OC)c1CCC(=O)OC | 0.9 | 0.8 | 23 | 13 | 0 | -4
Cn1c(N)c(C(=O)c2ccc(C#N)cc2)c(=O)n(C)c1=O | x | x | x | x | 0 | x
CCOc1cc(-c2noc(-c3ccncc3)n2)cc(Br)c1OC | 0.7 | 0.2 | 76* | 32 | -1 | -11
CN(CC(=O)Nc1cccc2ccccc12)c1ccc(S(=O)(=O)N2CCOCC2)cn1 | 0.8 | 1.1 | -15 | 20 | -1 | 3
CC1CC(C)CN(c2cc(=O)n(Cc3ccc(F)cc3)c(=O)[nH]2)C1 (stereo unspecified) | 1 | 1.1 | -10 | 2 | -2 | 1
CCCn1c(SC(C(=O)Nc2cccc(OC)c2)c2ccccc2)nc2ccccc2c1=O (stereo unspecified) | x | x | x | x | -3 | x
CCOC(=O)c1c(NC(=O)C(=O)N/N=C/c2ccccc2O)sc2c1CCCCC2 | x | x | x | x | 3 | x
COc1cc(NC(=O)C2CCN(S(=O)(=O)c3cnc[nH]3)CC2)cc(OC)c1OC | 0.3 | 0.8 | 20 | 72* | 0 | 9
COc1cccc(CNC(=O)C(CCSC)NS(=O)(=O)c2ccc3c(c2)oc(=O)n3C)c1 (stereo unspecified) | 1 | 0.9 | 6 | 4 | -1 | 11
COCC(C)NC(=O)CSc1nc(-c2ccccc2)c(-c2ccccc2)o1 (stereo unspecified) | 0.5 | 0.4 | 59* | 50 | -2 | x
Cc1c(C(=O)Nc2ccc3c(c2)OCO3)sc2ncn(CC(=O)N3CC(C)CC(C)C3)c(=O)c12 (stereo unspecified) | 0.2 | 0.8 | 23 | 79* | -2 | 7
O=C(O)c1ccc(-c2ccccc2)[nH]1 | 1.6 | 0.3 | 72* | -56 | 0 | 9
CN1CCN(C(=O)C2CCN(S(=O)(=O)c3cnc[nH]3)CC2)CC1 | 1.2 | 1.1 | -12 | -20 | -1 | 8
Cc1ccccc1N(CC(=O)NCC1CCCO1)C(=O)C1(C)CC(=O)N=C2C=CC=CN21 (stereo unspecified) | 1 | 1.1 | -8 | -4 | 1 | -6
CCC(=O)Nc1nc2ccc(S(C)(=O)=O)cc2s1 | x | x | x | x | -4 | 0
CC(C)(C)C(=O)/C(C#N)=c1\s/c(=C\c2ccncc2)c(=O)n1CCCN1CCOCC1 | 0.8 | 0.7 | 32 | 22 | x | -14
O=C1C(C=NCc2cccnc2)=C(O)c2ccccc21 | 0.9 | 1 | 4 | 5 | -2 | 5
SMILES | CYP2C9 act | CYP2C19 act | CYP2C19 inhib | CYP2C9 inh | MRP1 act | MRP reversal
Cn1nc(-c2ccc(Cl)cc2)c2cc(C(=O)N3CCN(c4ccccc4)CC3)sc21 | 0.2 | 0.6 | 38 | 84* | -4 | 3
O=c1c(Cc2ccc(Cl)cc2Cl)c(O)ccn1Cc1ccc(Cl)cc1 | 0.9 | 0.5 | 54* | 13 | 2 | x
CC(=O)c1cccc(NC(=O)N2CCCC2C(=O)Nc2cccc(C)c2C)c1 (stereo unspecified) | 0.1 | 0.1 | 90* | 88* | -1 | 18
Cc1ccc(C(C)C)c(OCCNC(=S)Nc2cccc3ccccc23)c1 | 0.2 | 0.1 | 85* | 84* | -2 | x
O=C(COC(=O)c1cc[n+]([O-])cc1)Nc1ccc(F)c([N+](=O)[O-])c1 | x | x | x | x | 0 | x
O=C(CN1CCN(c2cccc(C(F)(F)F)c2)CC1)Nc1cccc(C(F)(F)F)c1 | 0.4 | 0.6 | 42 | 58* | -2 | 1
Cc1sc2ncn(CC(=O)N(CC(=O)NC3CCCC3)Cc3cccs3)c(=O)c2c1C | 0.4 | 0.8 | 24 | 56* | -1 | -16
CC(CC(=O)Nc1ccncc1)c1ccccc1 (stereo unspecified) | 0 | 0 | 98* | 96* | -2 | 12
O=C(O)Cn1cc(C(=O)c2cccs2)c2ccccc21 | 0.8 | 1 | 1 | 16 | -1 | -6
CCOc1cc(/C=N/NC(=O)Cn2nc([N+](=O)[O-])cc2C)cc(Br)c1OCc1ccccc1C | 0.3 | 0.5 | 47 | 70* | -2 | 0
COc1ccc(CNC(=O)C(NS(=O)(=O)c2ccc3c(c2)CCCN3C(C)=O)C(C)C)cc1 (stereo unspecified) | 0.9 | 1 | -1 | 8 | -2 | -13
CC1(C)Cc2cccc(OCC(=O)Nc3cccnc3)c2O1 | 0.8 | 0.7 | 28 | 19 | -1 | 1
CCn1ccnc1C(O)c1ccccc1OC (stereo unspecified) | x | x | x | x | -1 | 3
CCc1cc(C(=O)Cc2ccc(F)cc2)c(O)cc1O | x | x | x | x | 0 | -7
CCCOc1ccc(-c2cnc(N)s2)cc1 | 0.8 | 0.8 | 15 | 22 | -1 | x
CN1CSC2=C(C#N)C(c3cccc(OCc4ccccc4)c3)CC(=O)N2C1 (stereo unspecified) | 0.2 | 0.8 | 18 | 84* | -3 | 31
COc1ccc(CN(Cc2ccccn2)S(=O)(=O)c2ccc(-n3cnnn3)cc2)cc1 | x | x | x | x | -2 | 9
COc1nc(OC)nc(N2CCC(C(=O)NCc3cccs3)CC2)n1 | 1.4 | 0.8 | 24 | -45 | -1 | -1
O=C(Nc1nn[nH]n1)C12CC3CC(CC(C3)C1)C2 | 1 | 1 | 3 | -2 | 0 | 35
COc1ccc(NC(=O)CCC(=O)c2cccs2)cc1S(=O)(=O)Nc1ccccc1Cl | x | x | x | x | -1 | x
O=S(Cc1ccc(Br)cc1)Cc1nnc(SCc2ccc(Cl)cc2)n1-c1ccccc1 (stereo unspecified) | 0.5 | 0.6 | 37 | 52* | -4 | x
Cc1cc(Cl)ccc1OCCCC(=O)N/N=C/c1cccc([N+](=O)[O-])c1 | x | x | x | x | -1 | x
CCCCOC(=O)Nc1nc(CC(=O)OCC)cs1 | 0.2 | 0.1 | 91* | 82* | 0 | 11
CCNc1nc(NCC)n2c(SCc3nc4ccccc4c(=O)[nH]3)nnc2n1 | 0.9 | 0.8 | 24 | 5 | -2 | 3
CC(C)(C)CC(=O)NCc1ccc(F)cc1 | 0.8 | 0.5 | 53* | 18 | -1 | 19
Cc1ccc(CCC(=O)Nc2nccs2)o1 | 0.8 | 0.4 | 63* | 18 | 1 | 5
C=CCn1c(SCC(=O)Nc2c(C)cccc2C)nnc1-c1ccncc1 | 0.8 | 0.3 | 72* | 24 | 0 | 1
O=C(O)C1CCCN1S(=O)(=O)c1cccs1 (stereo unspecified) | 0.9 | 0.7 | 32 | 10 | 0 | x
